Source: the supplement of paper PMC4723716
Over roughly 3,600 compounds, “viability index relative to DMSO control” has its median near 0.81; the lowest 2% begin near 0.13. The entries come from a sample that favours the lowest values as a whole.

Test system: Plasmodium falciparum NF54 stage V gametocytes
Experiment: viability index relative to DMSO control (fraction); higher = less gametocyte killing
Conditions: 1.25 µM, incubation time: 72 h
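Note: Saponin-lysis sexual stage assay in serum-free medium: MitoTracker Red CMXRos staining plus saponin, high-content imaging, particle count per well divided by plate mean of DMSO wells.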

Row | Compound | viability index
1 | CC(C)NC(=O)c1cn(Cc2ccccc2)cc(C(=O)NCCc2nc3ccccc3[nH]2)c1=O | 0.942
2 | O=C(Cn1c2ccccc2c(=O)c2ccccc21)Nc1ccc(Cl)cc1C(=O)c1ccccc1 | 0.781
3 | N#CC1=C(N)Oc2c(c(=O)oc3ccccc23)C1c1ccoc1 (stereo not given) | 1.08
4 | COc1ccc(CC2NCC(O)C2OC(C)=O)cc1 (stereo not given) | 0
5 | CC(C)N1CC=C(c2c[nH]c3ccccc23)CC1 | 0.887
6 | Cc1c2ccccc2c(C)c2ccccc12 | 1.04
7 | CN1CCN(c2ccc(NC(=O)Oc3ccccc3)cc2)CC1 | 0.798
8 | Oc1ccccc1C=Nc1ccccc1[Te]c1ccccc1N=Cc1ccccc1O | 0.0513
9 | COc1ccc(-c2ccc(C=C3C(=O)NC(=S)NC3=O)o2)cc1Cl | 0.866
10 | C=CC1CN2CCC1CC2C(OC(=O)c1ccco1)c1ccnc2ccccc12 (stereo not given) | 0.46
11 | C=CC1CN2CCC1C(C(O)c1ccnc3ccc(OC)cc13)C2 (stereo not given) | 0.411
12 | Cc1ccc(-n2c(C)c(C(=O)c3ccccc3)c3cc(O)ccc32)cc1 | 1.24
13 | NC(=O)CN1CC(O)CC1=O (stereo not given) | 0.0308
14 | O=c1cccc2n1CC1CC2CN(Cc2cccc(O)c2)C1 (stereo not given) | 0.898
15 | OC1(c2ccc(Cl)c(C(F)(F)F)c2)CCN(CCOC2c3ccccc3CSc3ccc(Cl)cc32)CC1 (stereo not given) | 0.589
